Assay [1] is described as follows: optical density shifts of acrAB sulA E. coli – strain DRC41, OD650, 48 h, E. coli filamentation inducer project, primary screen (AID 1152).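 Also: E. coli MC1000 strain DRC41 lacking acrAB efflux pump and sulA.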 To be noted: higher = more signal, called active from +8 up or from −8 down.
Assay [2] in a line: probe aLefty1 binding on compound microarray – biochemical, small-molecule microarray, 635/667 nm fluorescence, primary screen (AID 1153).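 Also: score merges spot fluorescence with signal-to-noise ratio from the scanned slide images.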 The note with it: higher = more signal.
The nature of assay [3]: plasmodial surface anion channel blockers, osmotic lysis – cell-based, P. falciparum Indochina, OD700, 1 h, primary screen (AID 1154). To be noted: P. falciparum Indochina infected RBC osmotic lysis, higher = more signal, called active from +8 up or from −8 down.
Assay [4] can be described thus: plasmodial surface anion channel blockers, osmotic lysis – cell-based, P. falciparum Indochina, OD700, 2 h, primary screen (AID 1155).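 Also: lysis reports solute entry through the parasite surface anion channel PSAC.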 The note with it: P. falciparum Indochina infected erythrocytes, higher = more signal, called active from +8 up or from −8 down.
The nature of assay [5]: changes in parasitized red cell lysis, either direction – P. falciparum Indochina, OD700, 3 h, PSAC antagonist project, primary screen (AID 1156). The note with it: P. falciparum-infected erythrocytes, osmotic lysis, higher = more signal, called active from +8 up or from −8 down.
Assay [6] in a line: plasmodial surface anion channel blockers, osmotic lysis – cell-based, P. falciparum Indochina, OD700, 18 h, primary screen (AID 1157). The note with it: P. falciparum Indochina infected erythrocytes, osmotic lysis OD700, 18 h; higher = more signal, called active from +8 up or from −8 down.
A short description of assay [7]: S6 kinase pathway phospho-S6 level changes – cell-based, A549, cytoblot, luminescence, serum-stimulated, primary screen (AID 1158).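 Also: serum-stimulated A549 lung adenocarcinoma cells; signal is phosphorylated S6 detected by cytoblot immunostaining with HRP secondary.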 To be noted: 5 h, higher = more signal.
Assay [8] addresses NADPH oxidase 2 (Homo sapiens) (UniProt P04839). Nature of the assay: compounds shifting NOX2 Amplex Red fluorescence – cell-based, HEK293-NOX2, PMA-stimulated, NOX inhibitor project, primary screen (AID 1159). Also: test concentration not given here. To be noted: 45 min, higher = more signal, called active from +8 up or from −8 down.
For assay [9], the target named is NADPH oxidase 4 (Homo sapiens) (UniProt Q9NPH5). Nature of the assay: compounds shifting NOX4 Amplex Red fluorescence – cell-based, HEK293-NOX4, tetracycline-induced, NOX inhibitor project, primary screen (AID 1160). The note with it: HEK293-NOX4, Amplex Red H2O2 fluorescence, 45 min; higher = more signal, called active from +8 up or from −8 down.
For assay [10], the target named is NADPH oxidase 5 (Homo sapiens) (UniProt Q96PH1). Put plainly: compounds shifting NOX5 Amplex Red fluorescence – cell-based, HEK293-NOX5, NOX inhibitor project, primary screen (AID 1161). To be noted: HEK293-NOX5, ionomycin, 45 min, higher = more signal.
Assay [11] can be described thus: compound effects on lung adenocarcinoma cell viability – A549, calcein-AM fluorescence, 48 h, basal, profiling panel (AID 1162). Also: test concentration not given here. The note with it: higher = more signal.
The nature of assay [12]: compound effects on differentiated 3T3-L1 adipocyte viability – cell-based, 3T3-L1 adipocytes, calcein-AM fluorescence, 48 h, basal, profiling panel (AID 1163). Also: test concentration not given here. The note with it: 3T3-L1 adipocytes viability, higher = more signal.
Assay [13] can be described thus: compound effects on hepatocellular carcinoma cell viability – HepG2, calcein-AM fluorescence, 48 h, basal, profiling panel (AID 1164). Also: test concentration not given here. The note with it: higher = more signal.
Assay [14] in a line: compound effects on multiple myeloma cell viability – MM1S, calcein-AM fluorescence, 48 h, basal, profiling panel (AID 1165).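 Also: viability of MM1S multiple myeloma cells under basal unstimulated conditions; test concentration not given here.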 To be noted: higher = more signal.
A short description of assay [15]: calcein-AM signal in unstimulated myeloma cells – cell-based, calcein-AM fluorescence, 48 h, PK04 Diversity Set, profiling panel (AID 1166).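 Also: cells grown under basal conditions without added stimulus; test concentration not given here.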 To be noted: RPMI8226 myeloma viability, higher = more signal.
The nature of assay [16]: JC-1 mitochondrial signal, unstimulated HepG2 cells – cell-based, JC-1 fluorescence, 24 h, 100 nL compound, profiling panel (AID 1167). Also: test concentration not given here. The note with it: HepG2 mitochondrial potential, higher = more signal.
The nature of assay [17]: JC-1 mitochondrial signal, unstimulated adipocytes – cell-based, JC-1 fluorescence, 3T3-L1 adipocytes, 24 h, 100 nL compound, profiling panel (AID 1168). Also: test concentration not given here. The note with it: JC-1 mitochondrial fluorescence, higher = more signal, called active from +8 up or from −8 down.
Assay [18] in a line: JC-1 mitochondrial signal, unstimulated myeloma cells – cell-based, JC-1 fluorescence, RPMI8226, 24 h, 100 nL compound, profiling panel (AID 1169). Also: test concentration not given here. The note with it: JC-1 mitochondrial potential fluorescence, higher = more signal.
Assay [19] is described as follows: JC-1 mitochondrial signal, unstimulated MM1S myeloma – cell-based, JC-1 fluorescence, 24 h, 100 nL compound, profiling panel (AID 1170). Also: test concentration not given here. The note with it: MM1S mitochondrial potential, higher = more signal.
Assay [20] can be described thus: resazurin metabolic signal in A549 cells – cell-based, resazurin fluorescence, 24 h, PK04 Diversity Set, profiling panel (AID 1171). Also: test concentration not given here. To be noted: A549 viability, higher = more signal, called active from +8 up or from −8 down.

The source made the active and inactive calls.

Sequence of NADPH oxidase 5 (Homo sapiens) (Q96PH1 whole entry, looked up): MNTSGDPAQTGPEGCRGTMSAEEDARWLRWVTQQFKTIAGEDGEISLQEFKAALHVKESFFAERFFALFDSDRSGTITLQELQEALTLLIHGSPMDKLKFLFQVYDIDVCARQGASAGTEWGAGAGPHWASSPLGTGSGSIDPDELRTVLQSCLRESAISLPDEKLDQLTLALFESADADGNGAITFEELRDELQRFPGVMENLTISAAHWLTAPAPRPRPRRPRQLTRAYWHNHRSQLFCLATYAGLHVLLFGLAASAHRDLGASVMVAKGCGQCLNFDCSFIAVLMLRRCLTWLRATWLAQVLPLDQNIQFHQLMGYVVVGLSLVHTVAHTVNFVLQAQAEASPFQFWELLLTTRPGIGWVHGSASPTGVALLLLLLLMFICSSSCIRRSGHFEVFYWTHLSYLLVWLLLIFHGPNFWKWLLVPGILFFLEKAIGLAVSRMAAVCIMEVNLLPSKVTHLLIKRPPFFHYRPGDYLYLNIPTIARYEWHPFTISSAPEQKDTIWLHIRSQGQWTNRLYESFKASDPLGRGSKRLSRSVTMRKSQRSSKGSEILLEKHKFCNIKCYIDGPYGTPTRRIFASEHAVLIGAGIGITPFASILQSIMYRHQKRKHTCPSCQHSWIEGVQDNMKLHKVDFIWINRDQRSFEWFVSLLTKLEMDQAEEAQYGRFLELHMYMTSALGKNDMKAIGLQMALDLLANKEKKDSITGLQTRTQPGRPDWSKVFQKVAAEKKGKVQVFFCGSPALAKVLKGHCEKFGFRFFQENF
Sequence of NADPH oxidase 2 (Homo sapiens) (P04839 whole entry, looked up): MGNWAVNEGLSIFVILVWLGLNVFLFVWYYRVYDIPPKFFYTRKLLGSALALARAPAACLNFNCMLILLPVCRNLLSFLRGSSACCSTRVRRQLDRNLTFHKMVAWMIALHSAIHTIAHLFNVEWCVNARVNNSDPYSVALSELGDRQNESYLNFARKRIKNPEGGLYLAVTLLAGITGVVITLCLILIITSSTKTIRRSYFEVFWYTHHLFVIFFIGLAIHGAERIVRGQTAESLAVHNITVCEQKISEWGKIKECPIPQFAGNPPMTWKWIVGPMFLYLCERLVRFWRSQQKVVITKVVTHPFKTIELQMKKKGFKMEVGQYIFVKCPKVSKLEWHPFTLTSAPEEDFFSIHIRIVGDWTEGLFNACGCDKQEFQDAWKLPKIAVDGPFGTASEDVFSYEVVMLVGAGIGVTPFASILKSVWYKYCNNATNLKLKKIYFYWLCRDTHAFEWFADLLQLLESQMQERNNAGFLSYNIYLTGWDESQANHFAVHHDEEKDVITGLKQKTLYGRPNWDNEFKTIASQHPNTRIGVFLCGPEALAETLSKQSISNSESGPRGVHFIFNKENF
Sequence of NADPH oxidase 4 (Homo sapiens) (Q9NPH5 whole entry, looked up): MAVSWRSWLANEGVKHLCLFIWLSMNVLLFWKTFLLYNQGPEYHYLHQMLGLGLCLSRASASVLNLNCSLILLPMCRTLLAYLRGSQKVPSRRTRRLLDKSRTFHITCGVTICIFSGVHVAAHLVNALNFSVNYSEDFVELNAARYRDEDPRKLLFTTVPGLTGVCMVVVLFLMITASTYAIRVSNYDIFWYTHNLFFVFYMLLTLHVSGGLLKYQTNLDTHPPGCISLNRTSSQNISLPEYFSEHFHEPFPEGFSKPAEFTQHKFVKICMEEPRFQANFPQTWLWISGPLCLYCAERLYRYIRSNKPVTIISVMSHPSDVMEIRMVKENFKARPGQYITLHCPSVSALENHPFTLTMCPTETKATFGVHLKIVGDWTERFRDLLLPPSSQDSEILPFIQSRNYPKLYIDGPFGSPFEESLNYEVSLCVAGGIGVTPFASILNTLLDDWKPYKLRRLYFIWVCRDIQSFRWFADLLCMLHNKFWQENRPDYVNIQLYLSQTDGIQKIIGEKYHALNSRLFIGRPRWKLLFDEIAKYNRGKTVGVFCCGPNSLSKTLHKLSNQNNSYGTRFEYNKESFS

For `Cc1ccccc1C(O)C1C=CC2C(=O)N(c3ccccc3)C(=O)C2N1Nc1ccc(C(C)C)cc1` (stereo not given), the z-score in assay [1] is -1.6 (inactive); in assay [3], 1.85 (inactive); in assay [4] it was 1.05 (inactive); in [5], 0.918 (inactive); in [6], 0.974 (inactive); in assay [7], -0.405. In addition, the z-score is -1.22 (inactive) in assay [8]; -4.14 (inactive) in [9]; -4.42 in assay [10]; -0.0475 in assay [11]; -0.127 in [12]; -0.169 in assay [13]. Also, the z-score in [14] was -0.136; in assay [15] it was -0.727; in [16] it was -2.15; in assay [17], -1.8 (inactive); in [18], -0.754; in [19], -0.0109. Also, the z-score in assay [20] was -1.41 (inactive). In [2], this compound came in with a composite z-score of 0.317.

Turning to `CCCC[C@@H]1C[C@H]1[C@@H](NC(=O)c1cccs1)c1ccc(-c2ccccc2)cc1`, the z-score was -1.89 (inactive) in assay [1]; 2.41 (inactive) in assay [3]; 0.856 (inactive) in assay [4]; -0.398 (inactive) in [5]; 0.668 (inactive) in assay [6]; -0.993 in assay [7]. Also, the z-score was -0.939 (inactive) in assay [8]; -0.827 (inactive) in [9]; 0.936 in assay [10]; -0.997 in [11]; -0.537 in assay [12]; -0.0352 in assay [13]. The z-score in [14] is -0.802; in [15], -0.38; in [16], 0.565; in [17], -1.56 (inactive); in assay [18], -0.233; in assay [19], -0.815. Moreover, the z-score in assay [20] was 1.71 (inactive). Moreover, the composite z-score in assay [2] came out at 0.142.

`CC(C)(C)OC(=O)CC[C@]1(C(=O)N2CCOCC2)N=C(c2ccc(OCCCO)cc2)O[C@H]1c1ccccc1N=[N+]=[N-]`: the z-score in assay [1] was 1.52 (inactive); in assay [3], 33 (active); in assay [4], 31.2 (active); in assay [5], 1.75 (inactive); in assay [6], 2.8 (inactive); in assay [7] it was -0.435. The z-score in [8] was -1.71 (inactive); in assay [9] it was -0.279 (inactive); in assay [10], -1.94; in assay [11], 0.901; in [12] it was 0.232; in assay [13], 0.556. In addition, the z-score in assay [14] is -0.474; in assay [15], -0.337; in assay [16], 1.27; in [17] it was 3.46 (inactive); in assay [18], -0.252; in assay [19], 0.103. Further, the z-score in assay [20] is 1.03 (inactive). For the same compound, in [2], the composite z-score turned out to be 0.171.

For `C=CCC(OC(C)=O)[C@@H]1[C@@H](N(Cc2ccc(-c3cccc(C(F)(F)F)c3)o2)C(=O)c2ccc(C)cc2)c2cc(OCCCO)ccc2N1C(=O)Cc1ccc2ccccc2c1` (stereo not given in full), the z-score in assay [1] is 1.93 (inactive); in assay [3] it was 1.05 (inactive); in [4], 0.172 (inactive); in assay [5], -0.305 (inactive); in assay [6], 0.825 (inactive); in [7], 0.533. For the same compound, the z-score in assay [8] is -0.439 (inactive); in assay [9] it was 1.04 (inactive); in [10], 1.51; in assay [11], 0.474; in [12], 0.9; in [13] it was 0.544. Besides, the z-score in assay [14] is -0.886; in assay [15], 0.707; in [16], 2.75; in [17], 0.417 (inactive); in assay [18], 1.01; in assay [19] it was -0.554. Besides, the z-score in assay [20] was 0.379 (inactive). Further, the composite z-score in assay [2] is -0.0035.

These data come from PubChem BioAssay.
